# From PubChem BioAssay (NCATS)
# Records with an inconclusive call do not appear. Calls of active or inactive are those of the source. Unless noted, the rule behind the calls is not given here.
# Legend:
# [1] = qHTS Assay for Identifying Gametocytocidal Compounds (AID 743244; active = well fitted curve in the direction sought with a large enough effect; an effect the other way counts as inactive or inconclusive;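 note: % is set by controls: 0 for no effect and ±100 for the full control effect; actives lower the fluorescent signal which means gametocytes are killed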); conditions: P. falciparum 3D7 stage III-V gametocytes, alamarBlue, 72 h; max response: stronger effect = lower value
# How it was run: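 P. falciparum 3D7 stage III–V gametocytes (20,000 cells/well) were exposed to compounds for 72 h at 37 °C, 5% CO2. AlamarBlue was then added for 24 h; decreased resorufin fluorescence (Ex 525/Em 598 nm) indicated loss of viability.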
# [2] = qHTS profiling of the MIPE4 collection as inhibitors of Plasmodium falciparum (3D7) proliferation (AID 743344);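 note: scaled between DMSO vehicle wells and 0.29 µM artemisinin as full inhibition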; conditions: P. falciparum 3D7 in erythrocytes, SYBR Green DNA fluorescence, 72 h; at 28.5 µM (top of the series) unless noted
# How it was run: (§1)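 Parasite DNA was quantified by SYBR Green I fluorescence (ex 485, em 535 nm) after overnight lysis in saponin/Triton buffer at room temperature. Cultures at 0.3% parasitemia and 2.5% hematocrit were first exposed to compound for 72 h at 37 C; signals were normalised to artemisinin (0.29 uM) and vehicle wells.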
# [3] = qHTS profiling of the MIPE4 collection as inhibitors of Plasmodium falciparum (DD2) proliferation (AID 743345); conditions: P. falciparum Dd2 in erythrocytes, SYBR Green DNA, 72 h; at 28.5 µM (top of the series) unless noted
# How it was run: as §1
# [4] = qHTS profiling of the MIPE4 collection as inhibitors of Plasmodium falciparum (DD2) proliferation (Rep 2) (AID 743346); conditions: P. falciparum Dd2 in erythrocytes, SYBR Green DNA, 72 h; at 28.5 µM (top of the series) unless noted
# How it was run: as §1
# [5] = qHTS profiling of the MIPE4 collection as inhibitors of Plasmodium falciparum (HB3) proliferation (AID 743347);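 note: plate controls were DMSO vehicle wells for no effect and artemisinin wells for full effect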; conditions: P. falciparum HB3 in erythrocytes, SYBR Green DNA, 72 h; at 28.5 µM (top of the series) unless noted
# How it was run: as §1
# [6] = High-throughput drug toxicity screening in the BPDCN cell line Cal-1 (AID 1224825); conditions: Cal-1 BPDCN cell viability, qHTS; at 45.8 µM (top of the series) unless noted;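 note: cells exposed to compounds for 48 h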
# How it was run: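 Viability of the BPDCN line Cal-1 is measured as ATP-based luminescence (CellTiter-Glo) following 48 h incubation with compounds. Percent activity uses DMSO-treated wells as 100% and 9.2 uM bortezomib as 0%.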
# [7] = qHTS assay for measurement of the activity of small molecule inhibitors on Zika virus induced Caspase-3 activity in human iPSC derived neural progenitor cells (hNPCs) (AID 1224857; active = well fitted curve in the direction sought with a large enough effect; an effect the other way counts as inactive or inconclusive; note: % of control where 0% means no effect; nearly all actives have a fitted effect of over 65% in size)
# How it was run: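 hNPCs seeded 350 cells/well, cultured 16–20 h; compounds added 1 h before ZIKV (2 FFU/cell), 37 C 6 h. Caspase-Glo 3/7 luminescence after 30 min RT; % inhibition from induction scaled to uninfected (0%) and infected (100%) wells.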
# [8] = qHTS assay for measurement of the activity of small molecule inhibitors on Zika virus induced Caspase-3 activity in human astrocytoma cells (AID 1224859; active = well fitted curve in the direction sought with a large enough effect; an effect the other way counts as inactive or inconclusive;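 note: plate controls were ZIKV-infected untreated cells for no effect and uninfected cells for full effect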)
# How it was run: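 Luminescence read-out (Caspase-Glo 3/7, 30 min RT) of caspase activity in SNB-19 cells infected 6 h with ZIKV, 2 FFU/cell, after 1 h compound pretreatment; % inhibition from induction normalised to uninfected (0%) and infected (100%) wells.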
# [9] = qHTS profiling for inhibitors of Plasmodium falciparum (3D7) proliferation (AID 743322);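 note: infected erythrocytes exposed to compound for 72 h before lysis; 100% = DMSO vehicle wells and 0% = 0.29 µM artemisinin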; conditions: P. falciparum 3D7 proliferation; at 28.7 µM (top of the series)
# How it was run: as §1
# [10] = qHTS profiling for inhibitors of Plasmodium falciparum (DD2) proliferation (AID 743323); conditions: lower = more inhibition; at 28.7 µM (top of the series)
# How it was run: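 Parasite proliferation measured via DNA-dye fluorescence, as uninfected erythrocytes lack DNA. Cultures at 0.3% parasitemia and 2.5% hematocrit incubated 72 h with compound; signal scaled between vehicle and 0.29 uM artemisinin wells.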
# [11] = qHTS profiling for inhibitors of Plasmodium falciparum (HB3) proliferation (AID 743324; active = well fitted curve in the direction sought with a large enough effect; an effect the other way counts as inactive or inconclusive;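 note: 100% = DMSO vehicle wells and 0% = artemisinin-treated control wells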); conditions: Plasmodium falciparum HB3 blood-stage proliferation; at 28.7 µM (top of the series)
# How it was run: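 SYBR Green fluorescence (485 ex/535 em) of lysed cultures, incubated overnight at room temperature in the dark, quantifies parasite DNA. Infected erythrocytes at 0.3% parasitemia and 2.5% hematocrit were exposed 72 h; values normalized to DMSO and 0.29 uM artemisinin controls.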
# [12] = qHTS assay for small molecule agonists of the antioxidant response element (ARE) signaling pathway measured by Nrf2-dependant transcriptional activity (AID 720636; active = well fitted curve in the direction sought with a large enough effect in the repeat runs; an effect the other way counts as inactive or inconclusive;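 note: HepG2 cells with an ARE-driven luciferase reporter; % of control where 0% means no effect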)
# How it was run: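 Reporter gene assay, HepG2 ARE-luc: 16 hr compound, 37 C, 5% CO2; read-out luciferase luminescence.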
# [13] = qHTS assay for small molecule antagonists of the retinoid-related orphan receptor gamma (ROR-gamma) signaling pathway - cell viability counter screen (AID 720652; active = well fitted curve in the direction sought with a large enough effect in the repeat runs; an effect the other way counts as inactive or inconclusive;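 note: CHO reporter cells with doxycycline-induced ROR-gamma expression; compound exposure lasted 16 hr before ATP read; % is set by controls: 0 for no effect and ±100 for the full control effect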)
# How it was run: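 Cytotoxicity counter screen: intracellular ATP (CellTiter-Glo luminescence) measured in the doxycycline-induced CHO RORE-luciferase reporter line after 16 hr compound exposure at 37 C, 5% CO2.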
# [14] = qHTS assay for small molecule agonists of the antioxidant response element (ARE) signaling pathway measured by Nrf2-dependant transcriptional activity - cell viability counter screen (AID 720653; active = well fitted curve in the direction sought with a large enough effect in the repeat runs; an effect the other way counts as inactive or inconclusive; note: % is set by controls: 0 for no effect and ±100 for the full control effect); conditions: ARE-bla HepG2 viability, CellTiter-Glo ATP luminescence, 16 h; max response: stronger effect = lower value
# How it was run: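 ARE-bla HepG2 cells (2,000/well) rested 5 hrs at 37C/5% CO2, then exposed to compounds in DMSO for 16 hrs. Viability was read in the same wells as intracellular ATP by luminescence, 30 min at room temperature after reagent addition.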
# [15] = qHTS assay for cell viability of HEK293 cells (AID 743288; active = well fitted curve in the direction sought with a large enough effect; an effect the other way counts as inactive or inconclusive; note: % is set by controls: 0 for no effect and ±100 for the full control effect; nearly all actives have a fitted effect of over 50% in size); conditions: ATP luminescence (CellTiter-Glo), 18 h; max response: stronger effect = lower value
# How it was run: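 Quantitative high-throughput screen: compounds were pinned onto parental HEK293 cells (2,000 per well) after a minimum 5 h settling at 37 C, incubated 18 h at 37 C, and intracellular ATP measured by luciferase luminescence.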
# [16] = qHTS assay for cell viability of the p53RE-bla HCT-116 cell line (AID 743292; active = well fitted curve in the direction sought with a large enough effect; an effect the other way counts as inactive or inconclusive; note: % is set by controls: 0 for no effect and ±100 for the full control effect; nearly all actives have a fitted effect of over 55% in size)
# How it was run: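 Readout: CellTiter-Glo luminescence after 30 min RT. Treatment: compounds in DMSO, 16 h, 37 C. Cells: CellSensor p53RE-bla HCT-116, 4,000/well, preincubated 5 h.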
# [17] = target: T1, Hexokinase-4 (Homo sapiens) + Glucokinase regulatory protein (Homo sapiens) (UniProt P35557+Q14397); test: qHTS assay for inhibitors of recombinant human GCK-GKRP interaction: Diaphorase-coupled assay (AID 743205; active = well fitted curve in the direction sought with a large enough effect; an effect the other way counts as inactive or inconclusive)
# T1 sequence (P35557 whole entry, looked up): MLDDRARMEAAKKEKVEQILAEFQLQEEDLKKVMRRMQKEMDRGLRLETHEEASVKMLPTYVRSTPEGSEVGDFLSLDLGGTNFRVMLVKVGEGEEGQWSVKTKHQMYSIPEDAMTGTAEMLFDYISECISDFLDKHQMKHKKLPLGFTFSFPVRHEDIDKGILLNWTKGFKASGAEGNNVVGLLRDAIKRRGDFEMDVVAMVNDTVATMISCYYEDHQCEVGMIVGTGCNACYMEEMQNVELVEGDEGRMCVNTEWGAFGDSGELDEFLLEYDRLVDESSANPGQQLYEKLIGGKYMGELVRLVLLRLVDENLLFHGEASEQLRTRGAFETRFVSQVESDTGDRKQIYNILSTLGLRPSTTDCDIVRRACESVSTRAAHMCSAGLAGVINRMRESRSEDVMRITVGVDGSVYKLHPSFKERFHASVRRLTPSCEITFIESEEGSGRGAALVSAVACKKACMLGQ
# T1 sequence (Q14397 whole entry, looked up): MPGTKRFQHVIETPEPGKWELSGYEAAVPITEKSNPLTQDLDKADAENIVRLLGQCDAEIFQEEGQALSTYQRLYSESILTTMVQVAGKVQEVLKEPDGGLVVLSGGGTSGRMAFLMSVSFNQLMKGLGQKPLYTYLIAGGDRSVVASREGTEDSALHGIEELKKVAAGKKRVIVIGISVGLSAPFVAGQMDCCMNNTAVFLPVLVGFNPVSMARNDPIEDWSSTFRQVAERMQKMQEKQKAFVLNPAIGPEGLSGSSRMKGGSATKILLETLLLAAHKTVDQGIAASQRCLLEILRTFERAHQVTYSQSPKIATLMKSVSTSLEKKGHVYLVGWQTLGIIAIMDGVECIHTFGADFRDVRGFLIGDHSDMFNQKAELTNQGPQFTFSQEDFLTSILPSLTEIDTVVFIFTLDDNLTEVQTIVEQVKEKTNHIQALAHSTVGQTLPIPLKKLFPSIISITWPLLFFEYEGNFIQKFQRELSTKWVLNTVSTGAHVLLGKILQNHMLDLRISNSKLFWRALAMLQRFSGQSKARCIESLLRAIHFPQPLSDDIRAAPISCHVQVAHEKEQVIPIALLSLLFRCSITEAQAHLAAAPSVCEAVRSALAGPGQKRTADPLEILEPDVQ
# How it was run: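 Inhibitors of the GCK–GKRP complex relieve GKRP suppression of GCK, detected through a G6PDH–diaphorase cascade reducing resazurin. Human GST-GCK and FLAG-GKRP are used at 10 nM with 5 mM glucose and 0.4 mM ATP.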
# [18] = target: T1, Hexokinase-4 (Homo sapiens) + Glucokinase regulatory protein (Homo sapiens); test: qHTS assay for inhibitors of recombinant human GCK-GKRP interaction: ADP-Glo assay (AID 743206; active = well fitted curve in the direction sought with a large enough effect; an effect the other way counts as inactive or inconclusive;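 note: plate controls were DMSO plus enzyme for no effect and no enzyme for full effect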)
# How it was run: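 Pin-transferred compounds meet a 15 nM GST-GCK/15 nM FLAG-GKRP/2 uM S6P mix (dispense concentrations). ATP is then added to 0.4 mM final with 5 mM glucose, and the reaction runs 60 min at room temperature. ADP is quantified luminescently.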
# [19] = target: T1, Hexokinase-4 (Homo sapiens) + Glucokinase regulatory protein (Homo sapiens); test: qHTS assay for inhibitors of recombinant human GCK-GKRP interaction: HTRF assay (AID 743207; active = well fitted curve in the direction sought with a large enough effect; an effect the other way counts as inactive or inconclusive;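 note: 0% = DMSO with GCK present and -100% = DMSO wells lacking GCK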)
# How it was run: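 Steps: dispense GCK–GKRP complex (5 nM each, GST- and FLAG-tagged) with 2 uM S6P; pin in compounds; add XL665/Eu-cryptate-labelled antibodies; incubate 60 min at room temperature; read time-resolved FRET at 665 and 615 nm.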
compound,measurement,setting,value
COC(=O)Nc1nc2ccc(S(=O)c3ccccc3)cc2[nH]1 (centres undefined),max response,[1],20.6% (inactive)
same,"parasite growth, % of DMSO control",[2],67%
same,"parasite growth remaining, % of DMSO control (lower = more inhibition)",[3],82.8%
same,"parasite growth, % of control (lower = inhibition)",[4],68.5%
same,"growth, % of control",[5],104%
same,viability (% of control),[6],22.2%
same,Potency,[7],inactive
same,Potency,[8],inactive
O=C(NCC1CN(c2ccc(N3CCOCC3=O)cc2)C(=O)O1)c1ccc(Cl)s1 (centres undefined),"parasite growth, % of DMSO control",[2],74.4%
same,"parasite growth remaining, % of DMSO control (lower = more inhibition)",[3],94.4%
same,"parasite growth, % of control (lower = inhibition)",[4],80.7%
same,"growth, % of control",[5],59.9%
same,viability (% of control),[6],48.9%
same,Potency,[7],inactive
same,Potency,[8],inactive
CCN[C@H]1C[C@H](C)S(=O)(=O)c2sc(S(N)(=O)=O)cc21,"parasite growth, % of DMSO control",[2],93.1%
same,"parasite growth remaining, % of DMSO control (lower = more inhibition)",[3],19.2%
same,"parasite growth, % of control (lower = inhibition)",[4],117%
same,"growth, % of control",[5],103%
same,viability (% of control),[6],102%
same,Potency,[7],inactive
same,Potency,[8],inactive
COc1cccc(N(C)C(=S)Oc2ccc3c(c2)CCCC3)n1,"parasite growth, % of DMSO control",[2],47.9%
same,"parasite growth remaining, % of DMSO control (lower = more inhibition)",[3],82.7%
same,"parasite growth, % of control (lower = inhibition)",[4],34.5%
same,"growth, % of control",[5],24.4%
same,viability (% of control),[6],76.1%
same,Potency,[7],inactive
same,Potency,[8],inactive
O=C(O)c1cn(C2CC2)c2cc(N3CCNCC3)c(F)cc2c1=O,max response,[1],4.49% (inactive)
same,remaining parasite growth % (stronger effect = lower value),[9],95%
same,"activity, percent of control",[10],90.7%
same,"remaining proliferation (% of control), lower = more inhibition",[11],92.1%
same,"parasite growth, % of DMSO control",[2],75.2%
same,"parasite growth remaining, % of DMSO control (lower = more inhibition)",[3],85.5%
same,"parasite growth, % of control (lower = inhibition)",[4],67.8%
same,"growth, % of control",[5],76.4%
same,viability (% of control),[6],103%
same,Potency,[7],inactive
same,Potency,[8],inactive
COc1ccc2cc3[n+](cc2c1OC)CCc1cc2c(cc1-3)OCO2,outcome,[12],inactive
same,Potency,[13],inactive
same,max response,[14],-27.8% (inactive)
same,max response,[15],-16% (inactive)
same,Potency,[16],inactive
same,"parasite growth, % of DMSO control",[2],5.45%
same,"parasite growth remaining, % of DMSO control (lower = more inhibition)",[3],6.26%
same,"parasite growth, % of control (lower = inhibition)",[4],13.4%
same,"growth, % of control",[5],4.47%
same,viability (% of control),[6],7.43%
same,Potency,[7],inactive
same,Potency,[8],inactive
COc1ncnc(NS(=O)(=O)c2ccc(N)cc2)c1OC,remaining parasite growth % (stronger effect = lower value),[9],82.4%
same,"activity, percent of control",[10],85.3%
same,"parasite growth, % of DMSO control",[2],170%
same,"parasite growth remaining, % of DMSO control (lower = more inhibition)",[3],105%
same,"parasite growth, % of control (lower = inhibition)",[4],99.5%
same,"growth, % of control",[5],747%
same,viability (% of control),[6],96.2%
same,Potency,[7],inactive
same,Potency,[8],inactive
COCCCOc1cc(C[C@@H](C[C@H](N)[C@@H](O)C[C@H](C(=O)NCC(C)(C)C(N)=O)C(C)C)C(C)C)ccc1OC,max response,[1],13.7% (inactive)
same,"parasite growth, % of DMSO control",[2],40.6%
same,"parasite growth remaining, % of DMSO control (lower = more inhibition)",[3],119%
same,"parasite growth, % of control (lower = inhibition)",[4],50.1%
same,"growth, % of control",[5],86.2%
same,viability (% of control),[6],113%
same,Potency,[7],inactive
same,Potency,[8],inactive
CC(C)NCC(O)c1ccc(NS(C)(=O)=O)cc1 (centres undefined),outcome,[17],inactive
same,outcome,[18],inactive
same,outcome,[19],inactive
same,"parasite growth, % of DMSO control",[2],44.4%
same,"parasite growth remaining, % of DMSO control (lower = more inhibition)",[3],94.6%
same,"parasite growth, % of control (lower = inhibition)",[4],30.5%
same,"growth, % of control",[5],52.5%
same,viability (% of control),[6],120%
same,Potency,[7],inactive
same,Potency,[8],inactive
